Test systems include T-47D breast; BT-549 breast; MDA-MB-435 melanoma; SW-620 colon; MCF7 breast; HCT-116 colon; HCC-2998 colon; KM12 colon.
Holding throughout (assay): NCI-60 one-dose screen, 48 h (100 = growth as untreated, 0 = no growth, -100 = all killed)
Common to all, as to settings: 10 µM unless noted

The panel holds about 83,000 compounds, 20% with a hit somewhere; the sample as a whole holds those more often.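 The test compound was applied at a single concentration to cells in 96-well plates for 48 hours, and percent growth was recorded.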 Unmarked numbers belong to inactive results. Active and inactive are the calls of the source. How the source made its calls: active means growth percent below 10; inactive means the rest.

On to `O=C1C(c2c(O)[nH]c3ncccc23)=Nc2ccccc21`, for which the growth with T-47D breast was 48.4%; in the assay with BT-549 breast, 70.6%; with MDA-MB-435 melanoma, 92.9%; in the assay with SW-620 colon it was 102%; in the assay with MCF7 breast it was 41%; with HCT-116 colon, 48.5%. Besides, the growth is 25.3% in the assay with HCC-2998 colon and 69.5% in the assay on KM12 colon.

On to `O=C(/C=C/C12c3ccccc3C(c3ccccc31)C1C(=O)NC(=O)C12)c1cccs1` (stereo not drawn), for which the growth with T-47D breast is 39.9%; in the assay with BT-549 breast it was 33.5%; in the assay with MDA-MB-435 melanoma it was 4.93% (active); in the assay with SW-620 colon, 27.1%; in the assay on MCF7 breast, 14.2%; in the assay on HCT-116 colon, 14.4%. In addition, the growth was 99.4% in the assay with HCC-2998 colon and 22.6% with KM12 colon.

As for `CSc1nn2c(-c3cc4cc(Br)ccc4oc3=O)ccnc2c1C#N`, the growth in the assay with T-47D breast was 99.7%; in the assay with BT-549 breast, 105%; in the assay with MDA-MB-435 melanoma, 101%; in the assay on SW-620 colon, 103%; with MCF7 breast, 94.9%; in the assay on HCT-116 colon, 94.3%. Besides, the growth in the assay on HCC-2998 colon was 102%; in the assay on KM12 colon, 107%.

Consider `CCOc1ccc(-c2cc(C3(S(=O)(=O)c4ccc(C)cc4)CC=CC3)on2)cc1`, for which the growth with T-47D breast is 64.4%; in the assay on BT-549 breast it was 94.8%; with MDA-MB-435 melanoma, 95.1%; in the assay with SW-620 colon it was 89.4%; in the assay on MCF7 breast it was 95.9%; in the assay with HCT-116 colon, 82.3%. Further, the figures for the growth with HCC-2998 colon and in the assay on KM12 colon were 97.1% and 94.4%, respectively.

Regarding `CCC(C)C(N)C(=O)NC(CC(C)C)C(=O)N1CCCC1C(=O)NC(Cc1c[nH]c2ccccc12)C(=O)NC(CCCCN)C(=O)NC(Cc1c[nH]c2ccccc12)C(=O)N1CCCC1C(=O)NC(Cc1c[nH]c2ccccc12)C(=O)NC(Cc1c[nH]c2ccccc12)C(=O)N1CCCC1C(=O)NC(Cc1c[nH]c2ccccc12)C(=O)NC(CCCNC(=N)N)C(=O)NC(CCCNC(=N)N)C(N)=O` (stereo not drawn), the growth in the assay on T-47D breast was 108%; in the assay on BT-549 breast, 109%; in the assay with MDA-MB-435 melanoma, 95.9%; in the assay on SW-620 colon it was 108%; in the assay on MCF7 breast, 121%; with HCT-116 colon it was 95.3%. Further, the values for the growth in the assay on HCC-2998 colon and in the assay with KM12 colon were 101% and 63.7%, respectively.

Take `COC(=O)[C@H]1Cc2c([nH]c3ccccc23)[C@H](c2ccc3c(c2)OCO3)N1`: the growth with T-47D breast is 91.8%; with BT-549 breast it was 99.5%; in the assay on MDA-MB-435 melanoma it was 101%; with SW-620 colon, 102%; in the assay with MCF7 breast, 93.3%; in the assay on HCT-116 colon, 97.6%. For the same compound, the growth with HCC-2998 colon was 97.6%; in the assay on KM12 colon, 99.3%.

Regarding `COc1ccc2c(c1)c(-c1nc(-c3cn(C)c4ccncc34)cs1)cn2C`, the growth in the assay on T-47D breast was 95.7%; in the assay on BT-549 breast, 91.2%; in the assay on MDA-MB-435 melanoma, -90% (active); in the assay on SW-620 colon, -77.5% (active); with MCF7 breast, -55.7% (active); in the assay on HCT-116 colon it was -88.6% (active). Further, the growth in the assay with HCC-2998 colon was -54.1% (active); in the assay on KM12 colon, -53.1% (active).

On to `CC1=C2[C@@H](CC1)[C@]1(C)O[C@@](C(C)C)(C[C@H]1OC(=O)CO)[C@H]2OC(=O)CCCc1ccccc1`, for which the growth in the assay with T-47D breast is 25.3%; in the assay on BT-549 breast, 53.3%; in the assay with MDA-MB-435 melanoma it was 78.7%; with SW-620 colon, 77.3%; with MCF7 breast, 82.4%; in the assay with HCT-116 colon, 68.7%. Further, the growth is 84% with HCC-2998 colon and 60.9% with KM12 colon.

On to `Nc1cc(-c2ccc(Cl)cc2)nn1-c1nc(-c2ccc(Br)cc2)cs1`, for which the growth in the assay with T-47D breast was 98.2%; in the assay with BT-549 breast, 100%; with MDA-MB-435 melanoma, 99.7%; in the assay with SW-620 colon, 106%; in the assay on MCF7 breast, 89.8%; with HCT-116 colon it was 94.4%. In addition, the growth with HCC-2998 colon was 101%; with KM12 colon, 104%.

`CCCNNC(=O)c1ccc(CNC(=O)/C=C/c2ccccc2)cc1`: the growth was 0.925% [2.5 µM] (active) in the assay with T-47D breast; 77.2% [2.5 µM] with BT-549 breast; 31.8% [2.5 µM] with MDA-MB-435 melanoma; 22.9% [2.5 µM] in the assay on SW-620 colon; 30.6% [2.5 µM] in the assay with MCF7 breast; 1.27% [2.5 µM] (active) in the assay on HCT-116 colon. The growth with HCC-2998 colon was 34.2% [2.5 µM]; with KM12 colon, 47.1% [2.5 µM].

For the compound `Cc1c2ccncc2c(C)c2c1c1ccccc1n2CCCCCC(=O)O`, the growth was 86.5% with T-47D breast; 89.4% in the assay with BT-549 breast; 99.2% with MDA-MB-435 melanoma; 82.4% with SW-620 colon; 77.6% with MCF7 breast; 75.8% in the assay with HCT-116 colon. In addition, the growth with HCC-2998 colon was 104%; in the assay on KM12 colon, 82.3%.

In the case of `COC(=O)c1c(C(=O)OC)c2ccc3c4ncccc4ccc3n2c1C(=O)c1ccc(C)cc1`, the growth was 54.4% with T-47D breast; 88.1% in the assay with BT-549 breast; 102% in the assay with MDA-MB-435 melanoma; 98.8% in the assay on SW-620 colon; 86.2% in the assay with MCF7 breast; 95.6% with HCT-116 colon. Further, the growth in the assay with HCC-2998 colon was 107%; in the assay with KM12 colon, 97%.

Regarding `O=C1/C(=C/c2ccccc2)COc2ccc(O)cc21`, the growth is 80.7% in the assay on T-47D breast; 81.2% with BT-549 breast; 68.4% with MDA-MB-435 melanoma; 53.1% with SW-620 colon; 23.7% in the assay on MCF7 breast; 51.9% with HCT-116 colon. The growth in the assay on HCC-2998 colon was 101%; with KM12 colon, 41.4%.

For the compound `Nc1ccc(Cl)c2c(=O)c3ccccc3[nH]c12`, the growth in the assay with T-47D breast is 82.6%; in the assay with BT-549 breast it was 75.4%; in the assay on MDA-MB-435 melanoma it was 86.3%; in the assay with SW-620 colon, 86%; in the assay with MCF7 breast it was 65%; in the assay with HCT-116 colon, 84.9%. Further, the growth in the assay with HCC-2998 colon was 88.6%; in the assay with KM12 colon it was 89.7%.

Consider `COCCNC(=O)Cc1cc(-c2ccc(Cl)cc2)n(-c2ccccc2)c1C`, for which the growth in the assay on T-47D breast was 56.3%; with BT-549 breast, 83.5%; with MDA-MB-435 melanoma, 93.7%; in the assay with SW-620 colon, 94.9%; in the assay on MCF7 breast, 88.6%; with HCT-116 colon it was 80.4%. The growth with HCC-2998 colon is 99.3%; in the assay on KM12 colon, 91.7%.

Take `C=C(C[n+]1ccccc1)[C@@H]1CC[C@]2(C(=O)OC)CC[C@]3(C)[C@H](CC[C@@H]4[C@@]5(C)CCC(=O)C(C)(C)[C@@H]5CC[C@]43C)[C@@H]12`: the growth in the assay on T-47D breast is 81.4%; in the assay with BT-549 breast, 72.8%; with MDA-MB-435 melanoma, 77.6%; in the assay on SW-620 colon, 89%; in the assay with MCF7 breast, 82.9%; in the assay on HCT-116 colon, 96.9%. Further, the growth with HCC-2998 colon was 90.9%; with KM12 colon, 78.4%.

These data come from PubChem BioAssay (NCI).
